Among the data in PubChem BioAssay are composite z-score and composite Z-score values, retold here.

Test [1] concerns the target Albumin (Bos taurus) (UniProt P02769). The test is described as follows: compounds binding labelled BSA control protein – biochemical, small-molecule microarray, Alexa647 label, 635/667 nm fluorescence, artefact control for SMM control protein annotation, profiling panel (AID 1118).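 Also: score merges 667 nm emission intensity and signal-to-noise per printed compound spot.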 Particulars: BSA-A647 binding, fluorescence 635 nm, higher = more signal.
The nature of test [2]: probe aXIP binding to arrayed compounds – biochemical, NeuroSMM set, 635/667 nm fluorescence, primary screen (AID 1119).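 Also: probe is the protein aXip251-270 applied at 1 µg/mL to compound-printed slides; binding of probe to printed compounds measured as 667 nm fluorescence plus signal to noise.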 Particulars: small-molecule microarray, higher = more signal, called active from +8 up or from −8 down.
A short description of test [3]: probe aNOTCH3 binding on compound microarray – biochemical, small-molecule microarray, 635/667 nm fluorescence, primary screen (AID 1120).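 Also: probe is a biotin-tagged antibody raised against NOTCH3 rather than NOTCH3 protein; score merges spot fluorescence near 667 nm with spot signal to noise.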 To be noted: higher = more signal.
Test [4] is described as follows: probe aNOTCH2 binding on compound microarray – biochemical, small-molecule microarray, 635/667 nm fluorescence, primary screen (AID 1121).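 Also: score merges feature fluorescence read at 667 nm with its signal to noise.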 To be noted: higher = more signal.
Test [5] deals with Carbonic anhydrase 2 (Homo sapiens) (UniProt P00918). Briefly: compounds binding carbonic anhydrase 2 – biochemical, small-molecule microarray, Alexa647-labelled CAII, profiling panel (AID 1122). Particulars: CAII-A647 binding fluorescence, higher = more signal.
Test [6] is described as follows: COS7 lysate on small-molecule microarray, probe aHis, 635 nm (AID 1123).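 Also: z-score combines 667nm fluorescence intensity with signal-to-noise per printed compound spot.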 To be noted: COS7 cell lysate, fluorescence, higher = more signal.
Test [7] in a line: probe aLAP1 signal on lysate-treated microarray – cell lysate, small-molecule microarray, COS7 lysate, primary screen (AID 1124).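 Also: lysate comes from COS7 cells expressing LAP1 and is applied at 0.3 µg/mL; score merges spot fluorescence near 667 nm with signal-to-noise over triplicate slides.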 To be noted: probe aLAP1, fluorescence, higher = more signal.
Test [8] relates to Sam68 (KHDRBS1). Briefly: compounds binding KHDRBS1 protein – biochemical, small-molecule microarray, 635 nm fluorescence, primary screen (AID 1125).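 Also: score merges 667 nm channel intensity with signal to noise over triplicate slides.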 To be noted: higher = more signal.
Test [9] relates to Chordin-like protein 2 (CHRDL2). Briefly: compounds binding chordin-like 2 – biochemical, small-molecule microarray, 635 nm fluorescence, primary screen (AID 1126).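 Also: printed compound slides probed with Chrdl2 protein at 4 µg/mL for 1 h at 4 C; score merges 667 nm emission intensity with signal to noise over three replicate slides.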 Particulars: fluorescence 635 nm, higher = more signal.
Test [10] deals with Concanavalin-A (Canavalia ensiformis) (UniProt P02866). The test is described as follows: compounds binding concanavalin A lectin – biochemical, small-molecule microarray, Alexa647 label, 635 nm, artefact control for SMM control protein annotation, primary screen (AID 1127).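 Also: z combines 667 nm emission intensity with signal-to-noise across three replicate slides.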 Particulars: ConA-A647 binding fluorescence, higher = more signal.

Active and inactive are the calls of the source.

Concanavalin-A (Canavalia ensiformis), sequence (P02866 whole entry, looked up): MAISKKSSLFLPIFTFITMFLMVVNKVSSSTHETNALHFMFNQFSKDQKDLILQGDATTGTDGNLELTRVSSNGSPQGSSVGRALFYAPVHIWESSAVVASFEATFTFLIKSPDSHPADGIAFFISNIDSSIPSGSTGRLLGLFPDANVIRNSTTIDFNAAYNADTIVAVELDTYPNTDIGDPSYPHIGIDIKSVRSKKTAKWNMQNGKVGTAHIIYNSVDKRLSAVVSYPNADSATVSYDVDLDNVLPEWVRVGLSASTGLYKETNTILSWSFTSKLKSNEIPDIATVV
Albumin (Bos taurus), sequence (P02769 whole entry, looked up): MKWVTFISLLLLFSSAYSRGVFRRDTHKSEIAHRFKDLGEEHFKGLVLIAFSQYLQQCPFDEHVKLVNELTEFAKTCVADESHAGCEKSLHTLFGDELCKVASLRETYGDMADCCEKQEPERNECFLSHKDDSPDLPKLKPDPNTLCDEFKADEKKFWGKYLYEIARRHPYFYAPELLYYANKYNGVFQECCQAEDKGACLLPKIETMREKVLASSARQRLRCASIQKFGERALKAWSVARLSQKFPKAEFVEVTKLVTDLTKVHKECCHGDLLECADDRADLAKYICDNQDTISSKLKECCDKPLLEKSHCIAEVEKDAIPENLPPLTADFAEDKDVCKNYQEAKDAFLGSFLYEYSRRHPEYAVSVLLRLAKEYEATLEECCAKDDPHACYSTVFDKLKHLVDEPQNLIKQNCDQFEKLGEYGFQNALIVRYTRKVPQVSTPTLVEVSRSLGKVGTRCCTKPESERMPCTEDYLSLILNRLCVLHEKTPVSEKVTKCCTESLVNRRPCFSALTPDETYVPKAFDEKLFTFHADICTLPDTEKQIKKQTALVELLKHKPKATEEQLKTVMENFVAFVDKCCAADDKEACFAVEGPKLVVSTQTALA

Turning to `COc1ccc(C#Cc2ccc3c(c2)[C@]2(C(=O)N3)[C@H](c3ccccc3OCCO)N3[C@H](c4ccccc4)[C@H](c4ccccc4)OC(=O)[C@H]3[C@@H]2C(=O)O)cc1`, the composite z-score came out at 0.702 in test [1]; 0.671 in test [3]; 0.114 in test [4]; 0.473 in test [5]; 2.27 in test [6]; 0.649 in test [7]. The composite z-score in test [8] is 1.3; in test [9], -0.0011; in test [10], 1.15. For the same compound, in [2], the composite Z-score is -0.274 (inactive).
In the case of `CC(C)C[C@@H]1NC(=O)[C@H]2C[C@@H](C(=O)NCCCCCCN(C)C)[C@@H](c3ccc(O)cc3)N2C1=O`, the composite z-score in test [1] was -0.581; in [3], 0.0293; in test [4], -0.112; in test [5], 0.479; in [6], 2.03; in test [7], 0.588. The figures for the composite z-score in test [8], in test [9] and in test [10] were 1.32, 1.29 and 1.17, respectively. Further, the composite Z-score in test [2] was 0.531 (inactive).
For the compound `COC(=O)[C@@]1(Cc2ccc(OC)cc2)[C@H]2c3cc(C(=O)N4CCCC4)n(Cc4ccsc4Br)c3C[C@H]2CN1C(=O)c1ccccc1`, the composite z-score in [1] is 0.885; in test [3], 0.527; in test [4], -0.0677; in test [5] it was 0.877; in test [6], 2.83; in test [7] it was 0.0786. In addition, the composite z-score in test [8] is 0.374; in test [9], -0.91; in test [10], 0.496. Moreover, the composite Z-score in test [2] is 0.387 (inactive).
As for `COC(=O)[C@@]1(Cc2ccc(F)cc2)[C@H]2c3cc(C(=O)N4CCCC4)n(Cc4cc(C)n(C)n4)c3C[C@H]2CN1C(=O)c1ccccc1`, the composite z-score in test [1] was found to be 1.09; in [3], 0.318; in [4], 0.385; in test [5] it was 0.664; in [6] it was 3.58; in test [7] it was 1.14. In addition, the composite z-score in [8] was 1.32; in test [9], -0.642; in [10], 1.14. Moreover, in test [2], the composite Z-score was 2.46 (inactive).
Regarding `CC(C)C[C@H]1NC(=O)[C@@]23C(=O)N[C@@H](Cc4ccccc4)C2[C@H](C)[C@@]2(C)O[C@H]2C3/C=C/C/C=C\CNC(=O)[C@H](Cc2ccccc2)NC1=O` (stereo not given in full), the composite z-score is -0.188 in test [1]; -0.0377 in test [3]; -0.115 in test [4]; 0.254 in test [5]; 0.19 in test [6]; -0.108 in test [7]. Besides, the composite z-score in [8] amounted to 0.791; in test [9], 0.696; in test [10] it was 0.205. Further, the composite Z-score in test [2] was -0.311 (inactive).
As to `C[N+](C)(C)CCCC[C@@H]1NC(=O)[C@@H]2C[C@H](C(=O)NCCCCCN)[C@H](c3cccc(OCCO)c3)N2C1=O`, the composite z-score is 0.924 in [1]; -0.0744 in test [3]; 0.0292 in test [4]; 0.832 in test [5]; 2.08 in test [6]; -0.207 in test [7]. In addition, the composite z-score in test [8] was 1.32; in test [9], -0.633; in [10], 0.929. In test [2], the composite Z-score is 0.0926 (inactive).
As for `C=CCNC(=O)[C@H]1[C@@H]2C(=O)O[C@@H](c3ccccc3)[C@@H](c3ccccc3)N2[C@@H](c2ccc(OCCO)cc2)[C@]12C(=O)Nc1ccc(C#CC3=CCCCC3)cc12`, the composite z-score in [1] is 0.17; in [3] it was -0.0933; in [4], -0.0703; in test [5], 0.338; in test [6], 0.999; in test [7], 0.272. Further, the composite z-score in [8] came to 1.31; in test [9], 0.105; in test [10], 0.994. Also, the composite Z-score in test [2] was 0.0758 (inactive).
Consider `COc1ccc(CCNC(=O)[C@@]2(Sc3ccc(C)cc3)CC(=O)N(C3CCCCC3)[C@@H]2c2ccc(CO)cc2I)cc1`, for which the composite z-score in test [1] was 0.805; in test [3], -0.0111; in test [4], -0.0759; in test [5], 0.513; in test [6], 1.58; in test [7] it was 0.284. Moreover, the composite z-score in test [8] came out at 1.31; in [9], 0.119; in test [10], 0.977. In addition, the composite Z-score in test [2] is 0.0371 (inactive).
